According to ChEMBL document CHEMBL1201862, “PubChem BioAssay data set” (2004):
The campaign covered roughly 400,000 compounds. About 3,700 (0.93%) were called active. Another 3% or so got no clear call; they are omitted. No cut-off for these calls is given here. Only a selection was taken, and actives are over-represented in it overall.

target: T1, Vitamin D3 receptor (Homo sapiens) (UniProt P11473); assay: Inhibitors of the vitamin D receptor (VDR): qHTS. [Related pubchem assays (depositor defined):AID504855]; type: functional
T1 sequence (whole entry): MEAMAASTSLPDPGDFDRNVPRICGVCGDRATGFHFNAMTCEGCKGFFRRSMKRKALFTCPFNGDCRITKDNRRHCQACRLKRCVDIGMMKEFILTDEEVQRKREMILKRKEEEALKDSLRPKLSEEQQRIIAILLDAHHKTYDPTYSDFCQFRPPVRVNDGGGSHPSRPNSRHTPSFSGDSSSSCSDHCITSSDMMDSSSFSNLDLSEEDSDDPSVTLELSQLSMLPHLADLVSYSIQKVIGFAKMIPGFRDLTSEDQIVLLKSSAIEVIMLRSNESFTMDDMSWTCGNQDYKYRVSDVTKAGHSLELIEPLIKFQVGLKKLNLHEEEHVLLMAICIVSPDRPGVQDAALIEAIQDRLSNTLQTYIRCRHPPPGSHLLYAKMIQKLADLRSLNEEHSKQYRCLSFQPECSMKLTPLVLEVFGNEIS

Potency, active:
COc1ccccc1/C=C/C(=O)c1cccs1 25.1 µM
O=C(/C=C/c1ccc(Cl)cc1)c1cccs1 3.16 µM
CCCc1nnc(NC(=O)C2C(=O)c3cccc4c3N(CC4)C2=O)s1 (stereo not drawn) 79.4 µM
